Measured values reported in PubChem BioAssay AID588445 (Southern Research Specialized Biocontainment Screening …, 2011).
Records with an inconclusive call do not appear. The source made the active and inactive calls. No rule for the calls is given here.

Test: Vero cell cytotoxicity, dose response, cytotoxicity control for M. tuberculosis inhibitor project, purified and synthesized compounds, set 6 (AID 588445)
Settings: cytotoxicity counter-screen; series mostly up to 100 µM

Row | Compound | outcome
1 | CCOC(=O)CSc1ncnc2c1cnn2-c1ccccc1 | inactive
2 | COC(=O)CSc1ncnc2c1cnn2-c1ccc(C)cc1C | inactive
3 | CC1CC(C)CN(C(=O)C2CCC(CNc3c(N4CCCCC4)c(=O)c3=O)CC2)C1 (stereo unspecified) | inactive
4 | CC(C)OC(=O)CSc1ncnc2c1cnn2-c1ccccc1 | inactive
5 | COc1ccc(N2CCN(C(=O)c3ccc(CNc4c(N5CCOCC5)c(=O)c4=O)cc3)CC2)cc1 | inactive
6 | CCOC(=O)CSc1ncnc2c1cnn2-c1ccc(C)cc1C | inactive
